NALP1 yeast inh = NALP1 inflammasome inhibitors in reconstituted yeast, colorimetric, S. cerevisiae, triplicate retest. S. cerevisiae NALP1/ASC/caspase-1 growth, X-gal OD620, 72 h. inhibition, % at 10 µM. actives 0.61% (n = 280,000). AID 2071, 2009; in the data active means inhibition mostly above about 24%, no sharp cut-off; inactive means mostly below about 32%
TIM10 inh = growth inhibitors of isogenic TIM10 control yeast, primary screen, counter-screen for tim10-1 yeast inhibitor project, luminescence, uHTS. inhibition, % at 10 µM. S. cerevisiae TIM10 strain growth, BacTiter-Glo luminescence, 24 h. actives 1.4% (n = 330,000);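 active means inhibition of 40% or more at the single tested concentration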;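 further: wild-type TIM10 isogenic control strain grown at permissive 25 °C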
V-ATPase pH = regulators of yeast V-ATPase proton pumping, primary screen, pHLuorin cytosolic pH fluorescence; S. cerevisiae; response, % at 10 µM; actives 0.37% (n = 350,000); AID 504577, 2011; in the data active means response mostly above about 7.3%, no sharp cut-off; inactive means mostly below about 5.4%; further: actives read high
tim23-1 inh = growth inhibitors of tim23-1 mutant yeast, primary screen, luminescence, uHTS; S. cerevisiae tim23-1 growth, BacTiter-Glo luminescence, 24 h; inhibition, % at 20 µM; actives 1.3% (n = 330,000); AID 463212, 2010;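 active means growth inhibition of the mutant yeast at or above 50%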;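 further: temperature-sensitive mutant grown at 25 °C; plate controls were DMSO-treated mutant yeast for no effect and medium wells lacking yeast for full effect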
tim10-1 inh = growth inhibitors of tim10-1 mutant yeast, primary screen, luminescence, uHTS; S. cerevisiae tim10-1 ts strain growth, BacTiter-Glo, 24 h; inhibition, % at 20 µM; actives 2.2% (n = 330,000);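 active means inhibition of at least 40%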;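 further: mutant grown at 25 °C; 0% = DMSO wells with yeast and 100% = wells holding no yeast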
NLRP3 yeast inh = NALP3 inflammasome inhibitors in reconstituted yeast, primary screen, luminescence, uHTS; AID 2825, 2010; inhibition, % at 10 µM; Yeast reconstituted NLRP3/ASC/caspase-1, beta-gal luminescence, 24 h; actives 0.39% (n = 330,000);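 active means inhibition of 50% or more; inactive means inhibition below 50%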;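 further: plate controls were induced DMSO wells for no effect and uninduced yeast grown without galactose for full effect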
TIM10 conf = growth inhibitors of wild-type TIM10 yeast, confirmation, counter-screen for tim10-1 synthetic lethality project, single concentration, luminescence, S. cerevisiae. inhibition, % at 10 µM. AID 463215, 2010. shares compounds with TIM10 inh. actives 63% (n = 4,600). S. cerevisiae tim10 strain growth, BacTiter-Glo luminescence, 24 h;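 active means inhibition of yeast growth at or above a set limit in either of two replicates at 10 µM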;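 further: this counterscreen used the strain with wild-type TIM10; 0% = yeast with DMSO and 100% = medium wells lacking yeast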
tim23-1 conf = tim23-1 mutant yeast growth inhibitors, confirmation, luminescence, single concentration | shares compounds with tim23-1 inh | actives 83% (n = 4,400) | S. cerevisiae tim23-1 growth, BacTiter-Glo luminescence, 24 h | AID 463218, 2010 | inhibition, % at 20 µM;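 active means inhibition above about 39% in either of two replicate wells at 20 µM, limit read from the data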;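 further: temperature-sensitive tim23-1 mutant grown at 25 °C; 0% = DMSO wells with yeast and 100% = medium wells without yeast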
* marks the source's active call; other numbers are inactive results; . = no result shown. The list is not random: actives were taken first. Their share in the collection is about 4.2%.

SMILES | NALP1 yeast inh | TIM10 inh | V-ATPase pH | tim23-1 inh | tim10-1 inh | NLRP3 yeast inh | TIM10 conf | tim23-1 conf
O=C1/C(=C/c2ccc(O)cc2)COc2ccccc21 | 18 | 46* | 1 | 78* | 39 | 49 | 36* | 50*
Cc1ccccc1-c1nc2cc(NC(=O)C3CC3)ccc2o1 | 20 | 63* | -1 | 71* | 16 | 35 | 54* | 75*
S=C(NCc1ccc2c(c1)OCO2)NCc1ccc2c(c1)OCO2 | 16 | 15 | 1 | 19 | 10 | 12 | . | .
COc1cc(/C=C2\C(C)=C(C#N)c3nc(N)c(C#N)c(C)c32)ccc1OCC(=O)O | -12 | 44* | -5 | 61* | 39 | 8 | 31* | 48*
CC(C)(C)c1nn(-c2ccccc2)c2[nH]c(=O)c(C=O)cc12 | -4 | 72* | -2 | 80* | -23 | 25 | 91* | -44
O=C(Nc1nccs1)c1ccc(S(=O)(=O)c2ccccc2)cc1 | 15 | 4 | 2 | -6 | 7 | -5 | . | .
O=C1Nc2ccccc2/C1=C/c1cnc(-c2ccccc2)[nH]1 | 3 | 3 | -11 | -3 | -2 | 23 | . | .
Cc1ccc(CNC(=O)[C@H](Cc2ccccc2)NC(=O)c2ccco2)cc1 | . | -3 | -2 | 22 | 4 | 20 | . | .
Cc1cccc(NC(=O)c2ccc([N+](=O)[O-])o2)n1 | -13 | 60* | 2 | -18 | 5 | 3 | -26 | .
O=c1c(Cl)c(N2CCN(c3ccccc3)CC2)cnn1C12CC3CC(CC(C3)C1)C2 | 5 | 16 | 2 | 39 | 34 | 5 | . | .
COC(=O)c1ccc(C(=O)OC)c(NC(=O)CSc2cccc[n+]2[O-])c1 | 4 | 41* | -1 | 69* | 28 | 8 | 14 | 75*
Cc1[nH]c2ccccc2c1C(C#N)(C#N)C1C(=O)c2ccccc2C1=O | 3 | 63* | 4 | 36 | 1 | 28 | 78* | .
CCCN1C[C@H](CSC)C[C@@H]2c3cccc4[nH]cc(c34)C[C@H]21 | 18 | -3 | 1 | -1 | -7 | 24 | . | .
Cc1nc2ccccc2c2oc(C(=O)NCCCN3CC(C)CC(C)C3)cc12 (configuration not stated) | 16 | -4 | -1 | -10 | -8 | 12 | . | .
COc1ccc2cc(CN(Cc3ccco3)Cc3nnnn3C3CCCCC3)c(=O)[nH]c2c1 | 9 | 41* | 1 | 59* | 34 | 13 | 18 | 60*
Cc1ccc(NC(=O)c2cc(C)n(-c3ccccc3)c2C)cc1 | 42 | 50* | 2 | 52* | 34 | 24 | -22 | 58*
N/C(=N\OC(=O)c1cc(Br)ccc1Cl)c1ccccn1 | 17 | 45* | 1 | 62* | 27 | -1 | 65* | 45*
Cc1nc2ccc(NC(=O)c3ccc([N+](=O)[O-])cc3[N+](=O)[O-])cc2s1 | 28 | 42* | 1 | 40 | 38 | 5 | 28 | .
COc1ccc(S(=O)(=O)NCc2ccco2)c2ccccc12 | 12 | -7 | -3 | 21 | -3 | -13 | . | .
CNC(=S)N/N=C(\C)c1ccc(C(C)(C)C)cc1 | 19 | 48* | -1 | 50* | 31 | 27 | 0 | 38
O=C1CC(N2CCCc3ccccc32)C(=O)N1c1ccccc1 (configuration not stated) | -31 | 21 | 8 | 29 | 32 | 15 | . | .
O=C(Oc1coc(CSc2ncccn2)cc1=O)c1ccc(Br)o1 | 12 | 44* | 0 | 25 | 37 | -4 | 18 | .
NS(=O)(=O)c1ccc(CCNC(=O)CSc2nc3ccsc3c(=O)n2CCCCCC(=O)O)cc1 | 19 | 5 | -1 | -4 | 6 | 16 | . | .
COc1cccc2sc(NNC(=O)COc3ccccc3)nc12 | -13 | -4 | 0 | -5 | -13 | 3 | . | .
Cc1cccc(Cn2nc(C)cc2NC(=O)CCCn2ccc([N+](=O)[O-])n2)c1 | -8 | 22 | -4 | 10 | 31 | -9 | . | .
SMILES | NALP1 yeast inh | TIM10 inh | V-ATPase pH | tim23-1 inh | tim10-1 inh | NLRP3 yeast inh | TIM10 conf | tim23-1 conf
Cc1cc(C)cc(Oc2coc3cc(OC(=O)c4cccnc4)ccc3c2=O)c1 | 23 | 23 | -2 | 27 | 39 | 26 | . | .
CCCc1ccc(O)c(N=Cc2cc(Br)cc(OCC)c2O)c1 | 2 | 43* | 0 | 57* | 37 | 32 | 33* | 74*
O=C(O)c1ccc(N2CCc3ccccc32)c([N+](=O)[O-])c1 | -7 | 17 | -1 | 2 | 3 | 6 | . | .
CC12CC3CC(C)(C1)CC(C(=O)NC(=S)N1CCCCC1)(C3)C2 | 9 | 41* | 1 | 51* | 25 | 25 | 14 | 32
COc1ccc2nc3sc(C(=O)NCCN4CCc5ccccc5C4)cc3cc2c1 | -8 | 75* | 6 | 39 | 31 | 12 | 80* | .
COc1ccc2cc3cc(C(=O)N4CCN(Cc5ccc6c(c5)OCO6)CC4)oc3nc2c1 | 8 | 40* | -4 | 68* | 39 | 37 | -3 | 83*
O=C(Nc1nnc(-c2cccs2)o1)c1cccc(F)c1 | . | -7 | 6 | 11 | 0 | 19 | . | .
Cc1ccc(NC(=O)CCc2nnc3ccc(N4CCN(C)CC4)nn23)cc1F | 23 | -3 | -5 | 6 | 8 | -4 | . | .
COc1cc2nc(SCc3ccc(Cl)cc3Cl)n(Cc3cccs3)c(=N)c2cc1OC | -3 | 28 | 2 | 16 | 23 | 10 | . | .
CCOC(=O)C1CCN(S(=O)(=O)c2ccc3c(c2)CCN3C(=O)C2CCC2)CC1 | 17 | 62* | 0 | 51* | 1 | 14 | 20 | 66*
C=CCSc1nc(-c2ccccc2)c2cc(Cl)ccc2n1 | 37 | -6 | 5 | 13 | 9 | 15 | . | .
O=[N+]([O-])c1ccc(N/N=C/c2cccc(O)c2)cc1 | 9 | 6 | 2 | 83* | 39 | 16 | . | 40*
Cc1ccc(Cn2cnc3ccccc32)cc1C | 36 | 40* | 0 | 19 | 1 | 40 | 20 | .
Cc1cc(C)cc(OC(=O)CCN2C(=O)C3C4C=CC(C5CC45)C3C2=O)c1 (configuration not stated) | 6 | 1 | -4 | -12 | -2 | -3 | . | .
CCOC(=O)Oc1ccc2c(=O)c(Oc3cc(C)cc(C)c3)coc2c1 | -10 | 44* | -1 | 44 | 39 | -10 | 29 | .
